{"source": "PubChem BioAssay (Tox21)", "note": "Results filed as inconclusive are left out. A call without a number means that no potency is given here. Calls of active or inactive are those of the source. Calls follow the shape of the dose curve; as a rule, active = well fitted inhibition curve with a large enough effect in the signal ratio in the repeat runs (not every such curve was filed as active); inconclusive = weak or mixed curves, or effect the other way; inactive = no such curve, though single readings can be large or run the other way; the % refers to the signal ratio.", "data": [{"target": "Estrogen receptor beta (Homo sapiens) (UniProt Q92731)", "sequence (Q92731 whole entry, looked up)": "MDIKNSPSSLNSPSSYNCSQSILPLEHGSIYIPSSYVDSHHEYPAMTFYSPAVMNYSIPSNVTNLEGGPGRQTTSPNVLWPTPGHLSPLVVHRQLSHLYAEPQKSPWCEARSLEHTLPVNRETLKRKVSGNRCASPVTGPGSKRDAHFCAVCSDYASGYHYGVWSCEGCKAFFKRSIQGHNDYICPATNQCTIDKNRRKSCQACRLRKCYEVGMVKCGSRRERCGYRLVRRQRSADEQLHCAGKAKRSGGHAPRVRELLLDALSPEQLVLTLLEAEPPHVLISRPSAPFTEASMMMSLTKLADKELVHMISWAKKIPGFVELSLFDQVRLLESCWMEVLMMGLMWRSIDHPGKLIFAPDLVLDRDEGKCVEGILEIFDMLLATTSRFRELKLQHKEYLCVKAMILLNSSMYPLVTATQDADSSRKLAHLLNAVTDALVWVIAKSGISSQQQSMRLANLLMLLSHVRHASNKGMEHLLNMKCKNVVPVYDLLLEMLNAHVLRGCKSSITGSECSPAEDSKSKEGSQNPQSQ", "assay": "qHTS assay to identify small molecule antagonists of the estrogen receptor beta (ER-beta) signaling pathway (AID 1259378)", "conditions": "ER-beta-UAS-bla HEK293T, beta-lactamase FRET ratio, 16 h; series mostly up to 92.4 µM", "description": "National Center for Advancing Translational Sciences [NCATS]\nNIH Chemical Genomics Center [NCGC]\nU.S. Environmental Protection Agency [EPA]\nNational Institutes of Environmental Health Sciences [NIEHS]\nNational Toxicology Program [NTP]\nU.S. Food and Drug Administration [FDA]\nEstrogen receptor (ER), a nuclear hormone receptor, plays an important role in development, metabolic homeostasis and reproduction. Two subtypes of ER, ER-alpha and ER-beta, have similar expression patterns with some uniqueness in both types. Endocrine disrupting chemicals (EDCs) and their interactions with steroid hormone receptors like ER causes disruption of normal endocrine function. To identify the compounds that inhibit ER signaling, an ER-beta-UAS-bla GripTite cell line (Life Technologies, Madison, WI, USA) containing a beta-lactamase reporter gene under the control of an UAS response element was used to screen Tox21 10K compound library.\nTox21 Assay Protocol Summary:\nER-beta-UAS-bla HEK293T cells were dispensed at 2,000 cells/4 uL of assay medium containing 2% charcoal stripped FBS per well into black wall/clear-bottom 1536-well plates using a Multidrop Combi (ThermoFisher Scientific, Waltham, MA) dispenser. After the assay plates were incubated at a 37C and 5% CO2 for 6 hr, 23 nL of compounds dissolved in DMSO, positive controls or DMSO only was transferred to the assay plate by a Pintool station (Kalypsys, San Diego, CA), followed by addition of 1 uL (1nM as final concentration) of 17-beta-estradiol (E2) in assay medium using a BioRAPTR FRD (Flying Reagent Dispenser, Aurora Discovery, San Diego, CA). The plates were incubated at 37C and 5% CO2 for 16 hr. Then 1 uL of LiveBLAzerTM B/G FRET substrate was added using a Flying Reagent Dispenser, the plates were incubated at room temperature for 2 hours, and fluorescence intensity was measured by an Envision plate reader (PerkinElmer, Shelton, CT).", "values": [{"compound": "O=c1[nH]c2ccccc2c(=O)n1CCCl", "Potency": "inactive"}, {"compound": "CCCCc1ccc2cccc(S(=O)(=O)O)c2c1", "Potency": "inactive"}, {"compound": "CN(C)C(=O)Nc1ccccc1", "Potency": "inactive"}, {"compound": "Cc1ccccc1C(=O)O", "Potency": "inactive"}, {"compound": "CCCCN(CCO)CCO", "Potency": "inactive"}, {"compound": "O=C(O)/C=C/c1ccc(/C=C/C(=O)O)cc1", "Potency": "inactive"}, {"compound": "CCCCCCCCCCCCCCCCCCOCC(O)CO", "note": "(stereo not given)", "Potency": "inactive"}, {"compound": "Cc1cc(C)c(NC(=O)CN(CC(=O)O)CC(=O)O)c(C)c1Br", "Potency": "inactive"}, {"compound": "COC(=O)c1ccc(C(=O)OC)c(C(=O)OC)c1", "Potency": "inactive"}, {"compound": "CN1[C@@H]2CC[C@H]1CC(NC(=O)n1c(=O)[nH]c3ccccc31)C2", "note": "(stereo not given in full)", "Potency": "inactive"}, {"compound": "CCN(CC)C(=O)c1ccc(O)c(OC)c1", "Potency": "inactive"}, {"compound": "C=C(C)C(=O)OCCCCCCCCCCCCCCCCCC", "activity, negative = inhibition": "-0.254% [at 19 µM] (inactive)"}, {"compound": "COC(=O)CCCC(=O)O", "Potency": "inactive"}, {"compound": "NCC[C@H](O)C(=O)N[C@@H]1C[C@H](N)[C@@H](O[C@H]2O[C@H](CN)[C@@H](O)[C@H](O)[C@H]2O)[C@H](O)[C@H]1O[C@H]1O[C@H](CO)[C@@H](O)[C@H](N)[C@H]1O", "activity, negative = inhibition": "-5.02% [at 0.349 µM] (inactive)"}, {"compound": "CCCCCCCCCCCCCCC", "Potency": "inactive"}, {"compound": "CC(C)(O)Cc1ccccc1", "Potency": "inactive"}, {"compound": "CC(C)COC(=O)C(C)C", "Potency": "inactive"}, {"compound": "Oc1ccc2c(c1)OC[C@@H](N1CCC(O)(c3ccc(F)cc3)CC1)[C@H]2O", "Potency": "inactive"}, {"compound": "CCCC=O", "Potency": "inactive"}, {"compound": "OC/C=C/c1ccccc1", "Potency": "inactive"}, {"compound": "CCCC(C)CO", "note": "(stereo not given)", "Potency": "inactive"}, {"compound": "C=CCOCC(O)CS(=O)(=O)O", "note": "(stereo not given)", "Potency": "inactive"}, {"compound": "C1=C\\CC/C=C\\CC/C=C\\CC/1", "Potency": "inactive"}, {"compound": "OC[C@H]1O[C@@H]2O[C@H]3[C@H](O)[C@@H](O)[C@@H](O[C@H]4[C@H](O)[C@@H](O)[C@@H](O[C@H]5[C@H](O)[C@@H](O)[C@@H](O[C@H]6[C@H](O)[C@@H](O)[C@@H](O[C@H]7[C@H](O)[C@@H](O)[C@@H](O[C@H]8[C@H](O)[C@@H](O)[C@@H](O[C@H]9[C@H](O)[C@@H](O)[C@@H](O[C@H]1[C@H](O)[C@H]2O)O[C@@H]9CO)O[C@@H]8CO)O[C@@H]7CO)O[C@@H]6CO)O[C@@H]5CO)O[C@@H]4CO)O[C@@H]3CO", "Potency": "inactive"}, {"compound": "CCCOc1ccccc1-c1nc2n[nH]nc2c(=O)[nH]1", "Potency": "inactive"}, {"compound": "Nc1nc2c(ncn2CCC(CO)CO)c(=O)[nH]1", "Potency": "inactive"}, {"compound": "CC1(C)SC(C)(C)SC(C)(C)S1", "Potency": "inactive"}, {"compound": "CC(C)(C)N(CCO)CCO", "Potency": "inactive"}, {"compound": "C=C[Si](OC)(OC)OC", "Potency": "inactive"}, {"compound": "O=C(O)c1ccc[n+]([O-])c1", "Potency": "inactive"}, {"compound": "CC1CCN(CCCC(=O)c2ccc(F)cc2)CC1", "Potency": "inactive"}, {"compound": "CCOC(=O)Nc1ccc2c(c1)N(C(=O)CCN1CCOCC1)c1ccccc1S2", "Potency": "inactive"}, {"compound": "CCCCCC[C@@H](CCC)C(=O)O", "Potency": "inactive"}, {"compound": "NC(=O)Nc1nc2ccccc2[nH]1", "Potency": "inactive"}, {"compound": "CNC(=O)c1c(I)c(NC(=O)CCCCC(=O)Nc2c(I)c(C(=O)O)c(I)c(C(=O)NC)c2I)c(I)c(C(=O)O)c1I", "Potency": "inactive"}, {"compound": "CC(CCO)CCCC(C)(C)O", "note": "(stereo not given)", "Potency": "inactive"}, {"compound": "FC(F)(F)C(F)(F)C(F)(F)C(F)(F)C(F)(F)C(F)(F)C(F)(F)C(F)(F)C(F)(F)C(F)(F)F", "activity, negative = inhibition": "3.92% [at 8.39 µM] (inactive)"}, {"compound": "Fc1ccccc1-c1ccccc1", "Potency": "inactive"}, {"compound": "[O-][N+](=Nc1ccccc1)c1ccccc1", "Potency": "inactive"}, {"compound": "CCN1CCN(c2cc3c(cc2F)c(=O)c(C(=O)O)cn3C2CC2)CC1", "Potency": "inactive"}]}]}
